The values that follow come from publication PMC7862700, “An all-to-all approach to the identification of sequence-specific readers for epigenetic DNA modifications on cytosine”.

Assay in all cases: DAPPL (digital affinity profiling via proximity ligation, sequencing); 10 mM Tris-HCl pH 7.5, 50 mM NaCl, 1 mM DTT, 4% glycerol, room temperature, 30 min; GST-TFs on glutathione beads, 16-mer random dsDNA library, 0.1% formaldehyde crosslink after washing; high values mean tight binding
Conditions in all cases: protein: recombinant; tags: N-terminal GST; dsDNA, one strand shown

One assay deals with T1, GABPA (Homo sapiens, UniProt Q06546 1-454).
T1 sequence: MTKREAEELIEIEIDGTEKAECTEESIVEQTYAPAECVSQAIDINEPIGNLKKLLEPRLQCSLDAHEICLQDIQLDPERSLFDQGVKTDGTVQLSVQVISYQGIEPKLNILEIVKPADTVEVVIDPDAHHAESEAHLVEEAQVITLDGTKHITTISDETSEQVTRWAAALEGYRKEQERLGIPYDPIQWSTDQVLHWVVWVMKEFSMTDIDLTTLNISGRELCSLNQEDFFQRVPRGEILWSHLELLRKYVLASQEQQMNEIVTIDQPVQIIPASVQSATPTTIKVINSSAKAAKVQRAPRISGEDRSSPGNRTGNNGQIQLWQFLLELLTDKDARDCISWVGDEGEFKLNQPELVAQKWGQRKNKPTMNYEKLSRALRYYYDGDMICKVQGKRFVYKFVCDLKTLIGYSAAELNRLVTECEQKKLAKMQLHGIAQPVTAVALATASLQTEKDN
Summed up:
(§1)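 Binding signal is given per hexamer as its read frequency for a factor divided by its frequency in the tag-only sample. GST-fused human transcription factors were expressed in yeast, captured on glutathione beads, barcoded with DNA and pooled with that sample, then incubated with 200 nmole of a 16-mer random double-stranded DNA library in Tris/NaCl/DTT/glycerol buffer for 30 min at room temperature. The pools were then washed, crosslinked, proximity-ligated, amplified by PCR and sequenced on an Illumina NextSeq500.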

The target of the next assay is T2, ERG (Homo sapiens, UniProt P11308 1-479).
T2 sequence: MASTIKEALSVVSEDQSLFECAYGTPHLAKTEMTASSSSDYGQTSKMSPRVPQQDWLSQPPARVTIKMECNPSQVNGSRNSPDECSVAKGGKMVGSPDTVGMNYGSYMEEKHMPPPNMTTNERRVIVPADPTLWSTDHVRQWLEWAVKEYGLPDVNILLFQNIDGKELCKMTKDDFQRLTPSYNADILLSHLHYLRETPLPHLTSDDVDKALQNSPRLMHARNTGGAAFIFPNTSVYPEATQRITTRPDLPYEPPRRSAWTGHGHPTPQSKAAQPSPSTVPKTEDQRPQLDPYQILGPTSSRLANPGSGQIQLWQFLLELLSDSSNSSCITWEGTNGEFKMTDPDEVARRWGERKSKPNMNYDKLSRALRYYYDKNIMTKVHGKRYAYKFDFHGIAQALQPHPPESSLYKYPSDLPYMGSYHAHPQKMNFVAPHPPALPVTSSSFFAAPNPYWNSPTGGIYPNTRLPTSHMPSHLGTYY
The method in brief:
as §1

In a further assay the target is T3, EHF (Homo sapiens, UniProt Q9NZC4 1-300).
T3 sequence: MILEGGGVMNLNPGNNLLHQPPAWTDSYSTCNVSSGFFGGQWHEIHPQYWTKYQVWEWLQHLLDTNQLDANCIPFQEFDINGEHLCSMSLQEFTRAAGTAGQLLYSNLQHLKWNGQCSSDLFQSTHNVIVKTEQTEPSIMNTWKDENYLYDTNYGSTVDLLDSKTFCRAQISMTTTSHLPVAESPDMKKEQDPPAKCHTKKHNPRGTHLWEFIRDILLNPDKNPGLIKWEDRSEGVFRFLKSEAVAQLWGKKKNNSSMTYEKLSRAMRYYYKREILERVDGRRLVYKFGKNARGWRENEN
The method in brief: as §1

In the next assay the target is SPIB (Homo sapiens, UniProt Q01892 1-262). Summed up:
as §1

Another assay concerns the target T4, ELK3 (Homo sapiens, UniProt P41970 1-407).
T4 sequence: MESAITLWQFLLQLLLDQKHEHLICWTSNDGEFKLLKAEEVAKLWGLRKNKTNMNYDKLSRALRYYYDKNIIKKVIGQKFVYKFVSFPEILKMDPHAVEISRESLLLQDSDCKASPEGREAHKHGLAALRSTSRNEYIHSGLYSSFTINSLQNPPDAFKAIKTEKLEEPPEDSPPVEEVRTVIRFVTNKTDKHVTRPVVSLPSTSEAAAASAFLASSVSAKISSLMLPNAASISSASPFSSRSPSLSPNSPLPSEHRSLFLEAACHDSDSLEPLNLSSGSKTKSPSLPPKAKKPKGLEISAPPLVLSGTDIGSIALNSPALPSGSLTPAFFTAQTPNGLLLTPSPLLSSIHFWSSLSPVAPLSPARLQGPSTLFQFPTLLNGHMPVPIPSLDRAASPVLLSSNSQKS
The method in brief: as §1

A further assay addresses T5, SPIC (Homo sapiens, UniProt Q8N5J4 1-248).
T5 sequence: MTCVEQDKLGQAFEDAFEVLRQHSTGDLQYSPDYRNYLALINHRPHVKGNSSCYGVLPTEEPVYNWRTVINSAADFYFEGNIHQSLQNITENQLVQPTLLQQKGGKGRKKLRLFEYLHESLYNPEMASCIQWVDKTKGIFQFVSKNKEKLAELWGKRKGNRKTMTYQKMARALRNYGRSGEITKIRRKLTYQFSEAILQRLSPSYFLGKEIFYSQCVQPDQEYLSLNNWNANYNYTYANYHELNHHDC
Summed up: as §1

Another assay has as its target ELF4 (Homo sapiens, UniProt Q99607 1-663). Summed up:
as §1

In another assay the target is T6, ELK4 (Homo sapiens, UniProt P28324-2 1-405).
T6 sequence: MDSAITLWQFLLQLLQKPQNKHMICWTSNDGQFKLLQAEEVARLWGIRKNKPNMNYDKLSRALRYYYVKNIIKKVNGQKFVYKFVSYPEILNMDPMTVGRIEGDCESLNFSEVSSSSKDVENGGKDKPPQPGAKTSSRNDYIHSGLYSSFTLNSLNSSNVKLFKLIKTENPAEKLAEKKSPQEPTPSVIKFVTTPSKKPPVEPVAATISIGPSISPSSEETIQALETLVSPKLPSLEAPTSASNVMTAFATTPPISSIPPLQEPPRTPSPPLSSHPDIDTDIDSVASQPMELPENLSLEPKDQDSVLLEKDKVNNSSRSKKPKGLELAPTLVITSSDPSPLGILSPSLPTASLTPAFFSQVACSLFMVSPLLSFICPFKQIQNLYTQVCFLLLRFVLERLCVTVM
Summed up: as §1

The next assay deals with T7, ERF (Homo sapiens, UniProt P50548 1-548).
T7 sequence: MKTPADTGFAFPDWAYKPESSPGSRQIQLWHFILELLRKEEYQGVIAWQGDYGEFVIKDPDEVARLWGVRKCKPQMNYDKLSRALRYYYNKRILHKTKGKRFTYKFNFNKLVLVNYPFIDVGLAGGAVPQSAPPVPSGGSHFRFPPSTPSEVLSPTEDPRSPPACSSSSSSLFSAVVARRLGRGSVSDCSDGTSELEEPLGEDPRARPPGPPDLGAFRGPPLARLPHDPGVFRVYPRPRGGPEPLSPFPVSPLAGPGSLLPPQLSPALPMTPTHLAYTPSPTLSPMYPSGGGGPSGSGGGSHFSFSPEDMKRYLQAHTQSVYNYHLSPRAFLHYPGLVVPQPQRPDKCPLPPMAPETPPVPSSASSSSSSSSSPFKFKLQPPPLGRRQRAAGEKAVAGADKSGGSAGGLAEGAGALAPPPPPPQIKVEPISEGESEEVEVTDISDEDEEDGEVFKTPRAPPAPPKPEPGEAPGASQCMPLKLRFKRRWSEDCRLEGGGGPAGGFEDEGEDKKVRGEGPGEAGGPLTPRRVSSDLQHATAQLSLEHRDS
The method in brief:
as §1

For another assay, the target named is T8, ETV3L (Homo sapiens, UniProt Q6ZN32 1-361).
T8 sequence: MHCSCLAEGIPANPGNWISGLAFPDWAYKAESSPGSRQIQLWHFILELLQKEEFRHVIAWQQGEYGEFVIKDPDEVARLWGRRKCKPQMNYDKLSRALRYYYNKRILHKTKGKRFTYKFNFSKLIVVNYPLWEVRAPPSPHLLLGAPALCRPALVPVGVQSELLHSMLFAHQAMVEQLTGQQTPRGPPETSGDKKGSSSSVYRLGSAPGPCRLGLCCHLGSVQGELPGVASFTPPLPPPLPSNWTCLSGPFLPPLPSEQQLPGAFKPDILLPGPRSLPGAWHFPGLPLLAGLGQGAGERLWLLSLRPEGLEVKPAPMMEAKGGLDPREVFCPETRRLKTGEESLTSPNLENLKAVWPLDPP
The method in brief: as §1

The target in a further assay is T9, ETS2 (Homo sapiens, UniProt P15036 1-469).
T9 sequence: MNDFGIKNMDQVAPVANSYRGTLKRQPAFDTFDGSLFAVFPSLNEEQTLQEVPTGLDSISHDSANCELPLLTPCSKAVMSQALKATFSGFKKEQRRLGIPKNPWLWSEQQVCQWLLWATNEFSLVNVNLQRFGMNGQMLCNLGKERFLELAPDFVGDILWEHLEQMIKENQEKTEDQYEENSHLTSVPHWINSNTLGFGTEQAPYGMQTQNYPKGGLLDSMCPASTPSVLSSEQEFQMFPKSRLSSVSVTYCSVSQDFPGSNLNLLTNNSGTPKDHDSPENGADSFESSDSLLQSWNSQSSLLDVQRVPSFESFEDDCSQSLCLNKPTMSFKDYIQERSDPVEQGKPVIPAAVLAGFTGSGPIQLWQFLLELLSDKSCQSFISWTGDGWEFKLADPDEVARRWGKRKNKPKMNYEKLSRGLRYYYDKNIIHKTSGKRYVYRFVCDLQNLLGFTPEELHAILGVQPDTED
Summed up:
as §1

In a further assay the target is T10, ETV7 (Homo sapiens, UniProt Q9Y603 1-341).
T10 sequence: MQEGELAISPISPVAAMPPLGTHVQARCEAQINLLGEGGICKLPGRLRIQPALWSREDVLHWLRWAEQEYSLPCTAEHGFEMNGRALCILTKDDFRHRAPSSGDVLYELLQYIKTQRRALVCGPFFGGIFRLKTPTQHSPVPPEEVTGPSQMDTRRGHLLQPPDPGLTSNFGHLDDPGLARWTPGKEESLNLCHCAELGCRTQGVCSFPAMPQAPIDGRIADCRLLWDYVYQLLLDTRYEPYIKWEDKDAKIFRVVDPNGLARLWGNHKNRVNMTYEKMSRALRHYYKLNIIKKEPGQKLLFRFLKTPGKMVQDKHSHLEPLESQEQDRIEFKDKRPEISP
Summed up: as §1

The next assay has as its target T11, ETV3 (Homo sapiens, UniProt P41162-2 1-143).
T11 sequence: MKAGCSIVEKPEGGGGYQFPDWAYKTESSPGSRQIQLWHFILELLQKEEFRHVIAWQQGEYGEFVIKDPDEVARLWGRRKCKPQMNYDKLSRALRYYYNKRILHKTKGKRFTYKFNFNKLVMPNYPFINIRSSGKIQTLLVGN
Summed up:
as §1

The target in a further assay is ETV6 (Homo sapiens, UniProt P41212 1-452). The method in brief:
as §1

Chain of ETV6 (P41212 whole entry): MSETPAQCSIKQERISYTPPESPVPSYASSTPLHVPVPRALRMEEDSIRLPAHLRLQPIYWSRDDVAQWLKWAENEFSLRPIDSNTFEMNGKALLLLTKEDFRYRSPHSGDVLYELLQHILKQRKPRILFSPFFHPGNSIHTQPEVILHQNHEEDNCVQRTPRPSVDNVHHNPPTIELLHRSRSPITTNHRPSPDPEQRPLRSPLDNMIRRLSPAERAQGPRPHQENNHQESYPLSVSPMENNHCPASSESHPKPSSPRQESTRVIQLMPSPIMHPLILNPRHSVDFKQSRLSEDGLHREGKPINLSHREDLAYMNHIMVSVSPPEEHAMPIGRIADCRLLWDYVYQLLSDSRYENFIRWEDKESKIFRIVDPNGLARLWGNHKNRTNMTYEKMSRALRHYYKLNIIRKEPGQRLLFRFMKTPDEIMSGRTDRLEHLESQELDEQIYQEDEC
Chain of ELF4 (Q99607 whole entry): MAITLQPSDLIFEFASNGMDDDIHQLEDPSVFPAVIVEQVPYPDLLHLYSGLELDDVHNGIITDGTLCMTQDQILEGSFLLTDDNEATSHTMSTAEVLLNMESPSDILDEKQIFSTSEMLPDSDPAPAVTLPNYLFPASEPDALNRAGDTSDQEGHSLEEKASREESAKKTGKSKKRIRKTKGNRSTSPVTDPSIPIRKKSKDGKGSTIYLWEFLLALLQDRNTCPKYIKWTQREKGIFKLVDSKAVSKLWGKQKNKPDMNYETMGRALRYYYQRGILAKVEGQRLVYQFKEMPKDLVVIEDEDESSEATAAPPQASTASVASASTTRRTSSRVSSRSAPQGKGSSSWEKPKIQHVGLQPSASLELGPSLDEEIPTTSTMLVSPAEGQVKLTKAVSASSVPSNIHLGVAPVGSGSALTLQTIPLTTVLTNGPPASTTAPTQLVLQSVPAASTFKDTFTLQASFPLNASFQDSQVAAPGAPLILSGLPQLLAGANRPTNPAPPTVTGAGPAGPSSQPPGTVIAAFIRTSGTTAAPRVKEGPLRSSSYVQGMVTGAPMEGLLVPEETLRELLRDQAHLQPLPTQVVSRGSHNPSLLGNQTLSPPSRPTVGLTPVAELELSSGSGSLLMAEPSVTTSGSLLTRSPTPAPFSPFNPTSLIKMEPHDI
Chain of SPIB (Q01892 whole entry): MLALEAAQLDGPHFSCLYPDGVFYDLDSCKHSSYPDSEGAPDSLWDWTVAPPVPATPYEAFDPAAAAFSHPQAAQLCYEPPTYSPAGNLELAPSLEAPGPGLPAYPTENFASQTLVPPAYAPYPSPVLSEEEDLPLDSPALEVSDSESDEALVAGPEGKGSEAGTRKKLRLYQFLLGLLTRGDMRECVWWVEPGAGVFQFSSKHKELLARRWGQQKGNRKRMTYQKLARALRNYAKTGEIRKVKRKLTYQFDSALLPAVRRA

As for CATATG, the binding signal was 1.09 fold enrichment (6-mer frequency, TF over GST control) in the assay with GABPA; 1.07 fold enrichment (6-mer frequency, TF over GST control) with ERG; 1.01 fold enrichment (6-mer frequency, TF over GST control) with EHF; 1.04 fold enrichment (6-mer frequency, TF over GST control) in the assay with SPIB; 1.04 fold enrichment (6-mer frequency, TF over GST control) with ELK3; 1.01 fold enrichment (6-mer frequency, TF over GST control) with SPIC. In addition, the binding signal in the assay with ELF4 was 1.04 fold enrichment (6-mer frequency, TF over GST control); in the assay with ELK4, 1.11 fold enrichment (6-mer frequency, TF over GST control); with ERF it was 1.06 fold enrichment (6-mer frequency, TF over GST control); with ETV3L, 1.06 fold enrichment (6-mer frequency, TF over GST control); in the assay with ETS2, 1.04 fold enrichment (6-mer frequency, TF over GST control); with ETV7 it was 1.14 fold enrichment (6-mer frequency, TF over GST control). Also, the binding signal with ETV3 was 1.02 fold enrichment (6-mer frequency, TF over GST control); with ETV6, 1.03 fold enrichment (6-mer frequency, TF over GST control).
